Source: PubChem BioAssay (NCI)
This is part of a sample that, as a whole, favours compounds with a hit. Of some 79,000 tested, about 15% had one in any assay. Active and inactive are the calls of the source. Cut-off read from the data, not from the text of the source: active = growth inhibition above about 70%; inactive = the rest.

Legend:
[1] = NCI Yeast Anticancer Drug Screen. Data for the rad52 strain (AID 147);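 note: 0% = growth of vehicle-treated control cultures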; details: S. cerevisiae rad52 mutant growth inhibition, stronger effect = higher value
In short: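 The repair-mutant yeast strain was incubated with compounds, then growth was read and inhibition derived relative to vehicle.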

[2] = NCI Yeast Anticancer Drug Screen. Data for the wt1 strain (AID 149);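 note: 0% = growth of vehicle-treated wt1 cultures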; details: S. cerevisiae wt1 strain (SPY 50644) growth inhibition, stronger effect = higher value
In short: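 Using yeast strain wt1, compound-induced growth inhibition was determined against vehicle-treated cultures.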

[3] = NCI Yeast Anticancer Drug Screen. Data for the rad50EPP+ strain (AID 151);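 note: 0% = growth of vehicle-treated control cultures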; details: S. cerevisiae rad50 mutant strain, stronger effect = higher value
In short: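 Vehicle-normalised growth inhibition; rad50EPP+ yeast strain, altered in DNA damage repair, compound-treated.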

[4] = NCI Yeast Anticancer Drug Screen. Data for the mgt1 strain (AID 153); details: S. cerevisiae mgt1 mutant growth inhibition, stronger effect = higher value
In short: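 Vehicle-normalized growth inhibition is determined in mgt1 yeast, a strain selected for a defined alteration in DNA repair or cell cycle control.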

[5] = NCI Yeast Anticancer Drug Screen. Data for the rad50 strain (AID 155);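 note: 0% = growth of vehicle-only cultures of the same strain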; details: S. cerevisiae rad50 strain growth inhibition, stronger effect = higher value
In short: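 Relative growth inhibition (compound vs vehicle) was measured in yeast with a defined repair-gene alteration.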

[6] = NCI Yeast Anticancer Drug Screen. Data for the mec2-1 strain (AID 157); details: S. cerevisiae mec2-1 strain, stronger effect = higher value
In short: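 Mutant yeast (mec2-1) grown with compound; growth inhibition relative to vehicle control reported.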

[7] = NCI Yeast Anticancer Drug Screen. Data for the rad14 strain (AID 159);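 note: 0% = growth of vehicle-treated control cultures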; details: S. cerevisiae rad14 strain growth inhibition, stronger effect = higher value
In short: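 Screen for anticancer potential: a yeast strain altered in DNA damage repair is grown with compound, and reduced growth is quantified against vehicle controls.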

[8] = NCI Yeast Anticancer Drug Screen. Data for the sgs1 mgt1 strain (AID 161);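 note: 0% = growth of cultures given vehicle only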; details: S. cerevisiae sgs1 mgt1 strain, stronger effect = higher value
In short: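 Growth of a repair-deficient yeast mutant was monitored after compound treatment and expressed as inhibition relative to vehicle-treated cultures.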

[9] = NCI Yeast Anticancer Drug Screen. Data for the CLN2oe strain (AID 163);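 note: 0% = growth of vehicle-only control cultures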; details: S. cerevisiae CLN2oe strain, stronger effect = higher value
In short: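 Compounds are applied to yeast harbouring a defined cell-cycle control change; reduced growth compared with vehicle-treated controls gives the value.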

[10] = NCI Yeast Anticancer Drug Screen. Data for the cln2 rad14 strain (AID 165);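 note: 0% = growth equal to vehicle treated cultures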; details: S. cerevisiae cln2 rad14 strain, stronger effect = higher value
In short: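 Readout is yeast growth inhibition versus vehicle-treated controls, using a strain with cln2 and rad14 alterations exposed to compound.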

[11] = NCI Yeast Anticancer Drug Screen. Data for the bub3 strain (AID 167); details: S. cerevisiae bub3 mutant strain, stronger effect = higher value
In short: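 Screening used yeast with an engineered genetic alteration affecting cell cycle control. Compound-exposed cultures were compared with vehicle cultures, and reduced growth was taken as inhibition.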

[12] = NCI Yeast Anticancer Drug Screen. Data for the wt2 strain (AID 169);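 note: 0% = growth of vehicle-treated yeast cultures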; details: S. cerevisiae wt2 strain growth inhibition, stronger effect = higher value
In short: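 Against vehicle-treated controls, the growth of yeast exposed to each compound was compared, and the inhibition was recorded.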

[13] = NCI Yeast Anticancer Drug Screen. Data for the mlh1 strain (AID 171);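 note: 0% = growth of vehicle-treated control cultures of the same strain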; details: S. cerevisiae mlh1 strain growth inhibition, stronger effect = higher value
In short: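 Measured: yeast growth. Reference: vehicle-treated controls. Organism: strain with a defined alteration affecting DNA damage repair or cell cycle control, treated with compound.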

[14] = NCI Yeast Anticancer Drug Screen. Data for the sgs1 strain (AID 173);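 note: 0% = growth of vehicle-only control cultures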; details: S. cerevisiae sgs1 mutant, stronger effect = higher value
In short: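 Each compound was added to cultures of the altered yeast strain. Growth was recorded, and inhibition was derived by comparison with vehicle controls.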

[15] = NCI Yeast Anticancer Drug Screen. Data for the mlh1 rad18 strain (AID 175); details: S. cerevisiae mlh1 rad18 strain growth inhibition, stronger effect = higher value
In short: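 Genetically defined yeast (DNA repair-deficient) exposed to compounds; growth inhibition determined relative to vehicle.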

[16] = NCI Yeast Anticancer Drug Screen. Data for the rad18 strain (AID 177); details: S. cerevisiae rad18 mutant growth inhibition, stronger effect = higher value
In short: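 Vehicle-treated cultures served as the baseline for scoring compound-induced growth inhibition in DNA-repair-mutant yeast.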

[17] = at 5.0 µM (retest, dose inferred, filed as 0.5)
[18] = at 50.0 µM (retest, dose inferred, filed as 5.0)

Measured: growth inhibition

O=Cc1ccc(C(F)(F)F)cc1.[C-]#[O+].[C-]#[O+].[C-]#[O+].[Cr]
inactive: [1]; at 1.2 µM 9% | [1]; at 3.7 µM 17% | [1]; at 11.0 µM 39% | [1]; at 33.0 µM 65% | [2]; at 1.2 µM 0% | [2]; at 3.7 µM 2% | [2]; at 11.0 µM 8% | [2]; at 33.0 µM 15% | [2]; at 100.0 µM 17% | [3]; at 1.2 µM 12% | [3]; at 3.7 µM 20% | [3]; at 11.0 µM 37% | [3]; at 33.0 µM 46% | [3]; at 100.0 µM 33% | [4]; at 1.2 µM 1% | [4]; at 3.7 µM 1% | [4]; at 11.0 µM 20% | [4]; at 33.0 µM 11% | [4]; at 100.0 µM 17% | [5]; at 1.2 µM 6% | [5]; at 3.7 µM 11% | [5]; [17] 3% | [5]; at 11.0 µM 23% | [5]; at 33.0 µM 38% | [5]; at 50.0 µM 67.8% | [5]; at 100.0 µM 40% | [6]; at 1.2 µM 5% | [6]; at 3.7 µM 2% | [6]; [17] -7% | [6]; at 11.0 µM 5% | [6]; at 33.0 µM 8% | [6]; [18] 47% | [6]; at 50.0 µM 61.6% | [6]; at 100.0 µM 14% | [7]; at 1.2 µM 6% | [7]; at 3.7 µM 8% | [7]; at 11.0 µM 15% | [7]; at 33.0 µM 30% | [7]; at 100.0 µM 30% | [8]; [17] -18% | [9]; at 1.2 µM 0% | [9]; at 3.7 µM -2% | [9]; at 11.0 µM 2% | [9]; at 33.0 µM 15% | [9]; at 100.0 µM 23% | [10]; [17] -15% | [10]; [18] 58% | [10]; at 50.0 µM 63.6% | [11]; at 1.2 µM -7% | [11]; at 3.7 µM -1% | [11]; [17] -18% | [11]; at 11.0 µM 12% | [11]; at 33.0 µM 21% | [11]; [18] -7% | [11]; at 50.0 µM 66.2% | [11]; at 100.0 µM 31% | [12]; at 1.2 µM 3% | [12]; at 3.7 µM 8% | [12]; at 11.0 µM 23% | [12]; at 33.0 µM 39% | [12]; at 100.0 µM 33% | [13]; at 1.2 µM -1% | [13]; at 3.7 µM -4% | [13]; at 11.0 µM 7% | [13]; at 33.0 µM 8% | [13]; at 100.0 µM 7% | [14]; at 1.2 µM 12% | [14]; at 3.7 µM 11% | [14]; at 11.0 µM 40% | [14]; at 33.0 µM 62% | [14]; at 100.0 µM 64% | [15]; [17] 11% | [15]; at 50.0 µM 63.3% | [16]; at 1.2 µM 1% | [16]; at 3.7 µM 3% | [16]; at 11.0 µM 20% | [16]; at 33.0 µM 40% | [16]; at 100.0 µM 62%
active: [1]; at 100.0 µM 70% | [5]; [18] 75% | [8]; [18] 81% | [8]; at 50.0 µM 78.5% | [15]; [18] 78%

O=C1C2CC(Cl)C(SSC3CC4C(=O)N(SC(Cl)(Cl)C(Cl)Cl)C(=O)C4CC3Cl)CC2C(=O)N1SC(Cl)(Cl)C(Cl)Cl (stereo unspecified)
active: [1]; at 1.2 µM 71% | [1]; at 3.7 µM 91% | [1]; at 11.0 µM 96% | [1]; at 33.0 µM 95% | [1]; at 100.0 µM 89% | [2]; at 3.7 µM 83% | [2]; at 11.0 µM 97% | [2]; at 33.0 µM 96% | [2]; at 100.0 µM 93% | [3]; at 1.2 µM 75% | [3]; at 3.7 µM 97% | [3]; at 11.0 µM 98% | [3]; at 33.0 µM 97% | [3]; at 100.0 µM 93% | [4]; at 3.7 µM 98% | [4]; at 11.0 µM 99% | [4]; at 33.0 µM 97% | [4]; at 100.0 µM 92% | [5]; at 3.7 µM 92% | [5]; [17] 98% | [5]; at 11.0 µM 97% | [5]; at 33.0 µM 96% | [5]; [18] 95% | [5]; at 50.0 µM 90.3% | [5]; at 100.0 µM 90% | [6]; at 3.7 µM 91% | [6]; [17] 100% | [6]; at 11.0 µM 99% | [6]; at 33.0 µM 98% | [6]; [18] 98% | [6]; at 50.0 µM 90.4% | [6]; at 100.0 µM 94% | [7]; at 1.2 µM 83% | [7]; at 3.7 µM 96% | [7]; at 11.0 µM 97% | [7]; at 33.0 µM 96% | [7]; at 100.0 µM 90% | [8]; [18] 95% | [8]; at 50.0 µM 89.5% | [9]; at 3.7 µM 96% | [9]; at 11.0 µM 98% | [9]; at 33.0 µM 97% | [9]; at 100.0 µM 90% | [10]; at 50.0 µM 84.9% | [11]; at 1.2 µM 80% | [11]; at 3.7 µM 99% | [11]; at 11.0 µM 99% | [11]; at 33.0 µM 96% | [11]; [18] 98% | [11]; at 50.0 µM 92.8% | [11]; at 100.0 µM 90% | [12]; at 3.7 µM 95% | [12]; at 11.0 µM 98% | [12]; at 33.0 µM 97% | [12]; at 100.0 µM 90% | [13]; at 3.7 µM 97% | [13]; at 11.0 µM 98% | [13]; at 33.0 µM 97% | [13]; at 100.0 µM 93% | [14]; at 1.2 µM 80% | [14]; at 3.7 µM 98% | [14]; at 11.0 µM 97% | [14]; at 33.0 µM 96% | [14]; at 100.0 µM 87% | [15]; [17] 99% | [15]; [18] 96% | [15]; at 50.0 µM 90.8% | [16]; at 1.2 µM 96% | [16]; at 3.7 µM 97% | [16]; at 11.0 µM 97% | [16]; at 33.0 µM 97% | [16]; at 100.0 µM 89%
inactive: [2]; at 1.2 µM 14% | [4]; at 1.2 µM 68% | [5]; at 1.2 µM 49% | [6]; at 1.2 µM 37% | [8]; [17] -9% | [9]; at 1.2 µM 40% | [10]; [17] -20% | [10]; [18] -57% | [11]; [17] -6% | [12]; at 1.2 µM 17% | [13]; at 1.2 µM 64%
